TbREL1 primary: TbREL1 inhibition, primary screen. TbREL1 RNA ligation, FRET fluorescence. inhibition, % at 9.66 µM. 0.49% of 89,000 active. AID 1117264;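 active = inhibition above the mean inhibition across all screened compounds plus 3 SD, cut at about 11% in these data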;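 also: 0% = plate median of test wells and 100% = NSC42067 control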
Target sequence (P86926 whole entry, looked up): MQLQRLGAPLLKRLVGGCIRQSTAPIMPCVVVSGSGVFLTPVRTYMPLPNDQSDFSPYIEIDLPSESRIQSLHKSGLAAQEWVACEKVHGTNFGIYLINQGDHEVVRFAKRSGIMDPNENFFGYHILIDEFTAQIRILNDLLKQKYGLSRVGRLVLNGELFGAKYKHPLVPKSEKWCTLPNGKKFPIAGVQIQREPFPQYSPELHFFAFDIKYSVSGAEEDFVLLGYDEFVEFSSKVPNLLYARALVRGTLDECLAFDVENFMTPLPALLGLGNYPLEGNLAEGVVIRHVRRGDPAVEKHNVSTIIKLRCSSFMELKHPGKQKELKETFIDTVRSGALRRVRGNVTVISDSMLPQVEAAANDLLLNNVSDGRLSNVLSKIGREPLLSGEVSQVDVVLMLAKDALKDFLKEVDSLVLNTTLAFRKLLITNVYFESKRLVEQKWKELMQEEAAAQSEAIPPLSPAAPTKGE
TbREL1 conf: TbREL1 inhibition, confirmation | shares compounds with TbREL1 primary | TbREL1 RNA ligation, FRET fluorescence | inhibition, % at 9.66 µM | 37% of 390 active | AID 1117282;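 active = mean inhibition across replicates above a set limit taken from the earlier primary screen, cut at about 11% in these data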;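 also: 0% = REL1 with substrate and DMSO and 100% = REL1 plus control inhibitor NSC42067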
Starred values were filed as active, the others as inactive. The sample as a whole holds a higher share of hits than the screen did.

SMILES	TbREL1 primary	others
CC1CN(c2ccnc3cc(Cl)ccc23)CCN1C(=O)c1ccc(Cl)cc1 (stereo not given)	7.0
Cc1cc(C(=O)NN=Cc2cccc(O)c2)n[nH]1	-0.8
Cc1cc(Cl)c(OCCCNCc2ccccc2)c(Br)c1	11.8*	TbREL1 conf=11.4*
FC(F)(F)c1ccccc1Cn1ccc2ccc(-c3ccc4ccn(Cc5ccccc5C(F)(F)F)c4c3)cc21	0.7
Cc1onc(-c2ccccc2)c1C(=O)Nc1ccc(S(=O)(=O)N2CCCCC2)cc1	-0.4
CCN(CC)C(=O)CSc1nnc(-c2ccccn2)n1C	0.8
N=C1S/C(=C\c2ccc(-c3ccccc3C(=O)O)o2)C(=O)N1c1ccc2c(c1)OCO2	2.4
COC(=O)[C@]12C[C@H](CC(=O)NCc3ccccc3)C(=O)N(Cc3ccc(Cl)cc3Cl)C1=C[C@H](C(C)C)O[C@@H]2C1CC1	4.1
O=C(Cc1cccc(NC(=O)C2CCCN(C(=O)C3CC3)C2)c1)Nc1cccc(C(=O)N2CCOCC2)c1 (stereo not given)	0.1
COc1ccc(CN(CCN2CCOCC2)C(=O)c2cc(Cl)ccc2F)cc1OC	-1.4
CC(C)Oc1cccc(-c2csc(N3CCC(C(N)=O)CC3)n2)c1	4.1
CCCCNCc1cc(Br)c(OCC(=O)NCc2ccccc2)c(OC)c1	2.8
Cc1ccc(CNC(=O)O[C@H]2CC[C@@]34CCCN3C(=O)CCC[C@H]4C2)o1	-5.0
CCCC(C)C(=O)NC1CCCCN(Cc2ccccc2C)C1=O (stereo not given)	-3.3
Cc1nn(-c2ccccc2)c(C)c1/C=N/NC(=O)c1[nH][nH]c(=O)c1C	-6.1
NS(=O)(=O)c1cccc(NC(=O)CCc2ccc(S(=O)(=O)N3CCOCC3)cc2)c1	4.2
CCCCNC(=O)NC1CCN(CC(=O)Nc2ccc3c(c2)OCCO3)CC1	2.9
CCC[C@H]1[C@@H](NC(=O)c2ccc(Cl)cc2)CC[C@@]23CCCN2C(=O)CCC[C@@H]13	0.0
COC(=O)C1=C(C)N(Cc2ccc(Br)cc2)C(=S)NC1c1ccc(F)cc1 (stereo not given)	2.3
CCNC(=S)NNC(=O)CSc1nnc(SCc2cccc3ccccc23)s1	-11.5
CS(=O)(=O)N1CCN(S(=O)(=O)c2ccccc2[N+](=O)[O-])CC1	2.5
CCN(CC)c1ccc(-c2nn3c(-c4ccccc4Cl)nnc3s2)cc1	-0.3
CC(=O)c1cccc(NC(=O)C2(C)Cc3c(-c4cccc(C(N)=O)c4)ccnc3O2)c1 (stereo not given)	3.0
O=C1CCC[C@H]2C[C@H](NCc3ccco3)CC[C@]23CCCN13	-0.7
Cc1nc2ccccc2n1CC(=O)c1ccc(O)c(O)c1	16.0*	TbREL1 conf=15.5*
SMILES	TbREL1 primary	others
Oc1cc2c(cc1O)[C@H]1c3ccc(O)c(O)c3OC[C@@]1(O)C2	21.0*	TbREL1 conf=62.2*
CN(c1ccccc1)S(=O)(=O)c1cccc(C(=O)NC2CC(C)(C)NC(C)(C)C2)c1	1.3
Brc1ccc2nc(C3CCCCC3)c(CC3CCCCC3)n2c1	11.3*	TbREL1 conf=8.5
CCC(=O)NC(c1cccs1)c1cc([N+](=O)[O-])c2cccnc2c1OC (stereo not given)	32.8*	TbREL1 conf=9.5
C#CCNC(=O)C[C@H]1C[C@@]2(C(=O)OC)C(=C[C@H](C(C)C)O[C@@H]2C2CC2)N(Cc2cccc3ccccc23)C1=O	-6.5
CC(CNC(=O)[C@H]1O[C@@H](n2cnc3c(=O)[nH]c(N)nc32)[C@H](O)[C@@H]1O)c1ccccc1 (stereo not given in full)	-0.5
O=C(O[C@H]1CC[C@@]23CCCN2C(=O)CCC[C@H]3C1)N1CCOCC1	13.7*	TbREL1 conf=0.1
CCOc1ccc(N(CC(=O)Nc2c(C)n(C)n(-c3ccccc3)c2=O)S(=O)(=O)c2cc(OC)ccc2OC)cc1	0.7
CC1(C)CC(=O)C=C(Nc2ccccc2NC(=O)c2cc(Cl)ccc2F)C1	4.9
COC(=O)C1=C(C)N(Cc2ccccc2C(F)(F)F)C(=NCc2ccc(C(F)(F)F)cc2)NC1c1ccc(C(F)(F)F)cc1 (stereo not given)	25.2*	TbREL1 conf=23.2*
COc1ccc(NC(=O)Nc2ccccc2C(=O)N2CCCC2)cc1OC	3.8
COC(=O)c1cccc(Cn2ccc3ccc(-c4ccc5ccn(C(=O)C6CC6)c5c4)cc32)c1	0.1
COc1ccc(-c2oc3ncnc(N)c3c2-c2ccccc2)cc1	3.8
C[C@H]1[C@@H](OC(=O)N2CCCC2)CC[C@@]23CCCN2C(=O)CCC[C@@H]13	-3.8
O=S1(=O)c2ccc(N3CC[C@@H](O)C3)cc2O[C@H]2CCN1C2	3.7
Nc1ccc2c(c1)nnn2-c1ccccc1	-0.8
COc1ccc2c3c([nH]c2c1)C1=NCC[C@]12c1ccccc1N=CN2CC3	-0.1
COC(=O)[C@]12C[C@H](CC(=O)NCc3ccc(OC)c(OC)c3)C(=O)N(CCc3ccc(OC)c(OC)c3)C1=C[C@H](C1CCCC1)O[C@@H]2C	-1.7
O=C1CN(C(=O)C2CCCCC2)C=CN1CCc1ccccc1Br	2.3
O=C(NCCc1ccccc1Cl)[C@@H]1CCCN1C(=O)[C@@H](NS(=O)(=O)c1ccc(F)cc1F)c1ccccc1	-2.2
NS(=O)(=O)c1ccc(NC(=O)CCC(=O)N2CCOCC2)cc1	14.7*	TbREL1 conf=2.4
COC(=O)[C@]12C[C@H](CC(=O)N3CCN(C(=O)C4CC4)CC3)C(=O)N(Cc3ccc(Cl)cc3Cl)C1=C[C@H](C(C)C)O[C@@H]2C1CC1	-2.9
Cc1cc(=O)n(-c2ccc(C(=O)O)cc2)[nH]1	-0.3
O=C1NC(=S)S/C1=C\c1ccc(SCc2ccccc2)o1	42.7*	TbREL1 conf=7.0
COC(=O)c1cc(-c2cc3ccccc3o2)c(=O)n2c1CCC2	5.4
SMILES	TbREL1 primary	others
O=C(c1cccnc1)N1CCN(Cc2cccc(Br)c2)CC1	11.5*	TbREL1 conf=5.8
O=C(Cc1cccs1)N/N=C/c1ccccn1	3.3
CCC1CCCCN1C(=O)n1ncc(C(O)(c2ccccc2)c2ccccc2)n1 (stereo not given)	-3.3
CCC(=O)NC(c1cccs1)c1ccc2cccnc2c1O (stereo not given)	-0.1
Cc1nn(-c2ccccc2)c(C)c1C=NNC(=O)CSc1nc2ccccc2n1C	0.0
COc1cccc(C(=O)n2ccc3ccc(-c4ccc5ccn(Cc6ccccc6)c5c4)cc32)c1	-4.1
COc1ccccc1-c1ccc2c(c1)C(C)(Cc1cc(Cl)ccc1C(F)(F)F)C(=O)N2 (stereo not given)	17.2*	TbREL1 conf=7.2
COc1ccc2c(CCN3C(=O)c4ccccc4C3=O)c(-c3c(CCN4C(=O)c5ccccc5C4=O)c4ccccc4n3C(=O)OC(C)(C)C)[nH]c2c1	4.0

Source: PubChem BioAssay
